Results from PubChem BioAssay (NCATS).
Results filed as inconclusive are left out. Calls of active or inactive are those of the source. Unless noted, calls follow the shape of the dose curve; as a rule, active = well fitted curve in the direction sought with a large enough effect; inconclusive = small, poorly fitted or top-dose-only effect, or another doubt; inactive = no such curve, though single readings can be large; an effect the other way counts as inactive or inconclusive.

How the values were obtained:
[1] = qHTS assay for measurement of the activity of small molecule inhibitors on Zika virus induced Caspase-3 activity in human iPSC derived neural progenitor cells (hNPCs) (AID 1224857); also: nearly all actives have a fitted effect of over 65% in size
In short: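 Zika virus (2 FFU/cell) infection of human iPSC-derived NPCs, 6 h, following 1 h compound preincubation. Read-out: Caspase-Glo 3/7 luminescence.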

[2] = qHTS assay for measurement of the activity of small molecule inhibitors on Zika virus induced Caspase-3 activity in human astrocytoma cells (AID 1224859)
In short: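 Caspase activation in ZIKV-infected SNB-19 cells (2 FFU/cell, 6 h) measured by Caspase-Glo 3/7 luminescence after 30 min RT; compound pre-incubated 1 h; normalised to uninfected and infected controls.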

[3] = qHTS assay to identify small molecule inhibitors of chordoma cells - UCH-1 (AID 1259355); also: nearly all actives have a fitted effect of over 55% in size
In short: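 Luminescent ATP read-out (CellTiter-Glo, 30min at room temperature) measured viability of UCH-1 cells exposed for 48hr to test drugs at 15 concentrations, co-dosed with a five-agent combination of auranofin, camptothecin, doxorubicin, rubitecan and topotecan.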

[4] = qHTS assay to identify small molecule inhibitors of chordoma cells - UCH-2 (AID 1259356); also: series mostly up to about 46 µM
[5] = P-glycoprotein substrates identified in KB-8-5-11 adenocarcinoma cell line, qHTS therapeutic library screen (AID 1346987); also: nearly all actives have a fitted effect of over 65% in size
In short: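 P-gp-mediated resistance screen: KB-8-5-11 cells treated 72 h with compounds in dose-response. CellTiter-Glo viability.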

[6] = molecular target: Atrial natriuretic peptide receptor 1 (Homo sapiens) (UniProt P16066); test: Natriuretic polypeptide receptor (hNpr1) antagonism - Pilot screen (AID 1347049; calls by dose curve;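 also: agonist-evoked cGMP luminescence read 20 min after hNppA addition; series mostly up to about 58 µM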)
In short: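 HEK293 cells co-expressing hNpr1 and the GloSensor pGS-40F cGMP luciferase sensor were preloaded with 2% GloSensor reagent for 2 h. Compounds were added for 30 min at room temperature, then cells were stimulated with 0.1 nM hNppA for 20 min before luminescence readout.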

[7] = molecular target: Atrial natriuretic peptide receptor 2 (Homo sapiens) (UniProt P20594); test: Natriuretic polypeptide receptor (hNpr2) antagonism - Pilot subtype selectivity assay (AID 1347050; calls by dose curve)
In short: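 cGMP-sensor HEK293/hNpr2 cells; 2% GloSensor reagent 2 h RT; compounds 30 min; baseline luminescence read; 1 nM hNppC agonist 20 min RT; final luminescence read by CCD camera. Antagonism = reduced post-agonist signal.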

[8] = NS1 protein of Zika virus - qHTS assay to identify small molecule inhibitors in human HEK 293 cells (AID 1347053); also: series mostly up to about 46 µM; nearly all actives have a fitted effect of over 55% in size
In short: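 Following 20 h seeding, HEK 293 cells took compound, then 1 h later ZIKV MR766 (MOI = 0.5). Incubation ran 24 h at 37 C before TR-FRET detection of NS1; a drop in signal indicates inhibition.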

[9] = Natriuretic polypeptide receptor (hNpr1) antagonism - Pilot counterscreen GloSensor control cell line (AID 1347045; calls by dose curve; also: series mostly up to about 38 µM)
In short: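 This counterscreen uses HEK293 cells expressing the GIP/pGS-40F cGMP biosensor. Compound-treated cells are challenged with 50 uM sodium nitroprusside, and the luciferase signal is compared before and after stimulation.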

[10] = molecular target: T1, Tyrosine-protein phosphatase non-receptor type substrate 1 (Homo sapiens) + Leukocyte surface antigen CD47 (Homo sapiens) (UniProt P78324+Q08722); test: CD47-SIRPalpha protein protein interaction - LANCE assay qHTS validation (AID 1347057; active = well fitted curve in the direction sought with a large enough effect in the signal ratio, with a control signal flat, not every such curve was filed as active; the % refers to the signal ratio; also: series mostly up to about 38 µM)
In short: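 First, His-tagged CD47 and Eu-labelled anti-His antibody met the compound for 30 min; next, site-specifically biotinylated SIRPalpha was added for 30 min; finally streptavidin-APC was added before reading the TR-FRET ratio.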

[11] = molecular target: T1, Tyrosine-protein phosphatase non-receptor type substrate 1 (Homo sapiens) + Leukocyte surface antigen CD47 (Homo sapiens); test: CD47-SIRPalpha protein protein interaction - HTRF assay qHTS validation (AID 1347058; active = well fitted curve in the direction sought with a large enough effect in the signal ratio, not every such curve was filed as active; the % refers to the signal ratio;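 also: recombinant soluble extracellular CD47 with His tag and biotinylated SIRPalpha domains; series mostly up to about 38 µM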)
In short: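 TR-FRET read (Ch1/Ch2 ratio) of soluble extracellular CD47 and Avi-biotinylated SIRPalpha domains in PBS pH 7.4 with 0.05% IGEPAL; 7-point compound titration. Sequential 30 min room-temperature steps; non-biotinylated SIRPalpha as control inhibitor.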

Measured: Potency

Atrial natriuretic peptide receptor 1 (Homo sapiens), sequence (P16066 whole entry, looked up): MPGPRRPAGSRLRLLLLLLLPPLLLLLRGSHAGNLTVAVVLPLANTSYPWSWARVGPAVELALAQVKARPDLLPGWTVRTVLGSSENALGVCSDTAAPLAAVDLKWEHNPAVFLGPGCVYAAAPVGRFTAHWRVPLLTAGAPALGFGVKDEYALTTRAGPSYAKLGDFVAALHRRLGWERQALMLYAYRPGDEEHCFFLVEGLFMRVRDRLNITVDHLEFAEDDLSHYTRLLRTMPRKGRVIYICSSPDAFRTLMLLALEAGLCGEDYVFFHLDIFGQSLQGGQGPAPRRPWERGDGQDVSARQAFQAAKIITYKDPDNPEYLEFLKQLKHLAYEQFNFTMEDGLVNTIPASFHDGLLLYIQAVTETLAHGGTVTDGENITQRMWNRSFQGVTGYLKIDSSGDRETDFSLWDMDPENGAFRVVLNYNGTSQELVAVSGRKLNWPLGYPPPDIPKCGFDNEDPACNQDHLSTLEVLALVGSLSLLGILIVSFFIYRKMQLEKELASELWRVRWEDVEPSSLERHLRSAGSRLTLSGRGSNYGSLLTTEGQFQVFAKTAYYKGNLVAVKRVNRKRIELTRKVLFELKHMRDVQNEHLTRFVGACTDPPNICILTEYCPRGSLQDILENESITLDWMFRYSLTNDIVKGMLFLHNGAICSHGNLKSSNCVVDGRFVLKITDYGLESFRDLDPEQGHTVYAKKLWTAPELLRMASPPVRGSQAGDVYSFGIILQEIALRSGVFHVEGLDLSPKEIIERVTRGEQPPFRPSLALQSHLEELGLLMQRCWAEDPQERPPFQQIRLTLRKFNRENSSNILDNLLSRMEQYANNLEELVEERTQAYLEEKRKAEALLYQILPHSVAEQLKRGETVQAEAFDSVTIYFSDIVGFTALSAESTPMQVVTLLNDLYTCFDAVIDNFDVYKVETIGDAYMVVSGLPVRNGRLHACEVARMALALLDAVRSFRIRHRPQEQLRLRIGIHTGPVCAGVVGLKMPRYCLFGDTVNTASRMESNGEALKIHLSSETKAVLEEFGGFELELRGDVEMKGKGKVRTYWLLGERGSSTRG
Atrial natriuretic peptide receptor 2 (Homo sapiens), sequence (P20594 whole entry, looked up): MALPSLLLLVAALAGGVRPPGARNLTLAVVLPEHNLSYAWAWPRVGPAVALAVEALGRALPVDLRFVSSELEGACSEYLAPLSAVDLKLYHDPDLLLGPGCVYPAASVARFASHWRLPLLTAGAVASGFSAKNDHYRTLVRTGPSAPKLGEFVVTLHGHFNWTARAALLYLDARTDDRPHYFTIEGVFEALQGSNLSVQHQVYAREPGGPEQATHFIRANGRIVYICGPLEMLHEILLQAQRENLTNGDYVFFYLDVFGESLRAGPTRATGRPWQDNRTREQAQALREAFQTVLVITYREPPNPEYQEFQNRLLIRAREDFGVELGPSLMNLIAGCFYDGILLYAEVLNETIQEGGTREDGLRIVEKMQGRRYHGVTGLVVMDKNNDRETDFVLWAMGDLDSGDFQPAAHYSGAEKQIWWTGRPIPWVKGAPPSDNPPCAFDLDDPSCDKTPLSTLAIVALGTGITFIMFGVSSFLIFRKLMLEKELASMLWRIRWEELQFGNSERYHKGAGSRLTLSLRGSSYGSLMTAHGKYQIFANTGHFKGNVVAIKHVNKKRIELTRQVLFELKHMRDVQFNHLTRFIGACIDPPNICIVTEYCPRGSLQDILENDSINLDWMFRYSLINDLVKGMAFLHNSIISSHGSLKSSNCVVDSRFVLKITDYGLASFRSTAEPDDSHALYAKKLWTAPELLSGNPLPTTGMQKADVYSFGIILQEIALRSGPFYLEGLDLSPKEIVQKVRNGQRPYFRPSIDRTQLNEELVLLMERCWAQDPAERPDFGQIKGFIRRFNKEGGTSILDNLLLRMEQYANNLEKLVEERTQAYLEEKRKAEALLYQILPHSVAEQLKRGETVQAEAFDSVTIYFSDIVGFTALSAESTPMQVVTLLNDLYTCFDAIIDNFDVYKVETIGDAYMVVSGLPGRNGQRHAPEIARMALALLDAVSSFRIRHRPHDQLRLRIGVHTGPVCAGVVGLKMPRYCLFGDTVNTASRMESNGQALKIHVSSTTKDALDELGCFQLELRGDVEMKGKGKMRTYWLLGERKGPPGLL
T1 sequence (P78324 whole entry, looked up): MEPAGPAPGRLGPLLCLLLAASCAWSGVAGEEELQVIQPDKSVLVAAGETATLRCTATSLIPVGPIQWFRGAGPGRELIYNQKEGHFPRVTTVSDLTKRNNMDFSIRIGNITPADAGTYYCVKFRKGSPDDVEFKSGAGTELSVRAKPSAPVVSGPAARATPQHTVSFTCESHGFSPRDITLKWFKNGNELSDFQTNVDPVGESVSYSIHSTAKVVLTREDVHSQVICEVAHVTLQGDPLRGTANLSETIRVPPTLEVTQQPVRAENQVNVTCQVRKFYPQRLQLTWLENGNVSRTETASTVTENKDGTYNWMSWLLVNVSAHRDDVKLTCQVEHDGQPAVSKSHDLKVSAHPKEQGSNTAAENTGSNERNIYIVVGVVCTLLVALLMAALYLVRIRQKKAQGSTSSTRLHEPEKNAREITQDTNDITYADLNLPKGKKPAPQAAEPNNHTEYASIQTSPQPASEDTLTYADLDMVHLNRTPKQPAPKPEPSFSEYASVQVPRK
T1 sequence (Q08722 whole entry, looked up): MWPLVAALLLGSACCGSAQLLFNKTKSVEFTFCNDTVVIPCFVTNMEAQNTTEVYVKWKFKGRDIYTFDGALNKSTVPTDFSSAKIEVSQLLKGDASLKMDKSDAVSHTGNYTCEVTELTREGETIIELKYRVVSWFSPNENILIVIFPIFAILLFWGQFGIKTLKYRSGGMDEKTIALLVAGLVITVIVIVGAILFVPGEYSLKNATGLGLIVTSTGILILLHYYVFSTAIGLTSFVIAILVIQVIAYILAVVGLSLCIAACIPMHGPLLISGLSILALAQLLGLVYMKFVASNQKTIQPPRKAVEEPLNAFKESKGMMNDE

O=C1c2c(O)cccc2Cc2cccc(O)c21
inactive: [1] | [2] | [3] | [4] | [5]

CC1(C)S[C@@H]2[C@H](NC(=O)Cc3ccccc3)C(=O)N2[C@H]1C(=O)O (tested in a mixture with another compound)
inactive: [1] | [2] | [3] | [4] | [5]

CC1=C(CC(=O)O)c2cc(F)ccc2/C1=C\c1ccc(S(C)=O)cc1 (stereo not drawn)
not listed: [9] | [10] | [11]
inactive: all other assays above

COc1ccc(Cl)cc1C(=O)NCCc1ccc(S(=O)(=O)NC(=O)NC2CCCCC2)cc1
inactive: all assays above

Cn1c(=O)c2c(ncn2CC2OCCO2)n(C)c1=O
inactive: [1] | [2] | [3] | [4] | [5]

Nc1ccc(S(=O)(=O)NC(=O)c2ccccc2)cc1
inactive: [1] | [2] | [3] | [4] | [5]

NC1CCN(c2cccc(Cl)n2)CC1
not listed: [10] | [11]
inactive: all other assays above

OCC(CO)N[C@H]1C[C@](O)(CO)[C@@H](O)[C@H](O)[C@H]1O
inactive: [1] | [2] | [3] | [4] | [5]

Oc1cccc(O)c1
inactive: [1] | [2] | [3] | [4] | [5]

Nc1nc2c(ncn2CCC(CO)CO)c(=O)[nH]1
inactive: [1] | [2] | [3] | [4] | [5]

O=C(O)c1ccccn1
inactive: [1] | [2] | [3] | [4] | [5]

CC(C)(C)C(=O)C(Oc1ccc(Cl)cc1)n1ccnc1 (stereo not drawn)
inactive: [1] | [2] | [3] | [4] | [5]

O=c1cc[nH]c(=S)[nH]1
inactive: [1] | [2] | [3] | [4] | [5]

Cc1cc2nc3c(=O)[nH]c(=O)nc-3n(C[C@H](O)[C@H](O)[C@H](O)CO)c2cc1C
inactive: [1] | [2] | [3] | [4] | [5]

O=c1cc[nH]c(=O)[nH]1
inactive: [1] | [2] | [3] | [4] | [5]
